# Measured values: PubChem BioAssay (Tox21)
# Records with an inconclusive call do not appear. A number with no mark means an inactive call. Calls of active or inactive are those of the source. Calls follow the shape of the dose curve; as a rule, active = well fitted cell-killing curve with a large enough effect in the repeat runs; inconclusive = weak or mixed curves, or effect the other way; inactive = no such curve, though single readings can be large or run the other way.
# Test: qHTS assay for small molecule activators of the heat shock response signaling pathway - cell viability counter screen (AID 743209); also: nearly all actives have a fitted effect of over 50% in size
# Conditions: HSE-bla HeLa viability, CellTiter-Glo luminescence, 5 h; series mostly up to 62.6 µM; activity change, negative = cytotoxicity: at the top concentration
# Text: U.S. Tox21 Program National Center for Advancing Translational Sciences [NCATS] NIH Chemical Genomics Center [NCGC] U.S. Environmental Protection Agency [EPA] National Institutes of Environmental Health Sciences [NIEHS] National Toxicology Program [NTP] U.S. Food and Drug Administration [FDA] Tox21 Assay Overview: Various chemicals, environmental and physiological stress conditions may lead to the activation of heat shock response/ unfolded protein response (HSR/UPR). There are three heat shock transcription factors (HSFs) (HSF-1, -2, and -4) mediating transcriptional regulation of the human HSR. To identify the compounds that activate HSR signaling, HSE-bla HeLa cell line (Invitrogen, Carlsbad, CA, USA) containing a beta-lactamase reporter gene under the control of the heat shock response elements was used to screen Tox21 10K compound library. The cytotoxicity of the Tox21 compound library against the HSE-bla HeLa cell line was tested in parallel by measuring the cell viability using CellTiter-Glo assay (Promega, Madison, WI) in the same wells.
# Tox21 Assay Protocol Summary: The CellSensor HSE-bla HeLa cells (Invitrogen, Carlsbad, CA, USA) were dispensed at 1500 cells/6uL/well into 1536-well black wall/clear bottom plates using a Multidrop combi (Thermo Fisher Scientific, Waltham, MA) dispenser. After the assay plates were incubated at 37 C and 5% CO2 overnight, 23 nL of compounds dissolved in DMSO, positive controls or DMSO only was transferred to the assay plate by a Pintool station (Kalypsys, San Diego, CA). The plates were incubated at 37 C for 5 h. After 1 uL of LiveBLAzerTM B/G FRET substrate was added using a Flying Reagent Dispenser (FRD, Beckman Coulter, Indianapolis, IN, USA), the plates were incubated at room temperature for 2.5 h, and fluorescence intensity was measured by an Envision plate reader (PerkinElmer, Shelton, CT). For cell viability readout that measures cytotoxicity, 3 ul/well of CellTiter-Glo reagent was added into the assay plates using a FRD. After 30 min incubation at room temperature, the luminescence intensity in the plates was measured using a ViewLux (PerkinElmer) plate reader.
# % is scaled to controls: 0 for no effect and ±100 for the full control effect.
SMILES,outcome,"activity change, negative = cytotoxicity"
Cc1cc(Cl)ccc1O,inactive,–
Cc1cc(-c2cc(C)c(N)c(C)c2)cc(C)c1N,inactive,–
CN(C)CCO,inactive,–
Cc1ccc([N+](=O)[O-])cc1C,inactive,–
CN1C(=O)CN=C(c2ccccc2)c2cc(Cl)ccc21,inactive,–
CC1C=[C-]C=C1.[C-]#[O+].[C-]#[O+].[C-]#[O+].[Mn],inactive,–
O=S(=O)(c1ccc(O)cc1)c1ccc(O)cc1,inactive,–
CC(C#N)CCC#N (stereo not given),inactive,–
O=[N+]([O-])c1ccc([As](=O)(O)O)cc1,inactive,–
CCCCN(CCCC)SN(C)C(=O)Oc1cccc2c1OC(C)(C)C2,–,-7.68% [at 81.1 µM]
Clc1ccccc1Cl,inactive,–
c1ccc(-c2ccccc2)cc1,inactive,–
CNC(=O)Oc1ccccc1OC(C)C,inactive,–
O=C(NC(=O)c1c(F)cccc1F)Nc1cc(Cl)c(OC(F)(F)C(F)C(F)(F)F)cc1Cl (stereo not given),–,-2.43%
C#CC(C)(C)NC(=O)c1cc(Cl)cc(Cl)c1,inactive,–
CCC[CH2][Sn]([Cl])([Cl])[Cl],inactive,–
C[C@]12CC[C@H]3[C@@H](CC[C@@]45O[C@@H]4C(O)=C(C#N)C[C@]35C)[C@@H]1CC[C@@H]2O,inactive,–
Oc1ccccc1Cl,inactive,–
CC(Br)C(=O)O (stereo not given),inactive,–
CC(C)C#N,inactive,–

SMILES,outcome,"activity change, negative = cytotoxicity"
O=NN1CCCCCCC1,inactive,–
CCOP(OCC)OCC,inactive,–
Cc1cccc([N+](=O)[O-])c1,inactive,–
COCCl,inactive,–
[O-][Cl+2]([O-])O,inactive,–
O=NN1CCCC1,inactive,–
COC(=O)NC(=S)Nc1ccccc1NC(=S)NC(=O)OC,inactive,–
CCCN(CCC)N=O,inactive,–
CC(C)N1C(=O)c2ccccc2NS1(=O)=O,inactive,–
[N-]=[N+]=[N-],inactive,–
Cc1ccccc1O,inactive,–
CCN(CC)c1ccccc1,inactive,–
CC(C)=C[C@@H]1[C@@H](C(=O)OCc2coc(Cc3ccccc3)c2)C1(C)C,inactive,–
BrCCBr,inactive,–
O=[N+]([O-])c1ccccc1,inactive,–
CCC[N+](=O)[O-],inactive,–
Nc1ccc(Cc2ccc(N)cc2)cc1,inactive,–
O=c1n(Cl)c(=O)n(Cl)c(=O)n1Cl,–,2.24%
CCOP(=S)(OCC)Oc1cnc2ccccc2n1,inactive,–
Clc1ccc(Cl)cc1,inactive,–
